Legend:
[1] = target: T1, Ephrin type-B receptor 3 (Homo sapiens) (UniProt P54753); conditions: at 10 µM
T1 sequence (whole entry): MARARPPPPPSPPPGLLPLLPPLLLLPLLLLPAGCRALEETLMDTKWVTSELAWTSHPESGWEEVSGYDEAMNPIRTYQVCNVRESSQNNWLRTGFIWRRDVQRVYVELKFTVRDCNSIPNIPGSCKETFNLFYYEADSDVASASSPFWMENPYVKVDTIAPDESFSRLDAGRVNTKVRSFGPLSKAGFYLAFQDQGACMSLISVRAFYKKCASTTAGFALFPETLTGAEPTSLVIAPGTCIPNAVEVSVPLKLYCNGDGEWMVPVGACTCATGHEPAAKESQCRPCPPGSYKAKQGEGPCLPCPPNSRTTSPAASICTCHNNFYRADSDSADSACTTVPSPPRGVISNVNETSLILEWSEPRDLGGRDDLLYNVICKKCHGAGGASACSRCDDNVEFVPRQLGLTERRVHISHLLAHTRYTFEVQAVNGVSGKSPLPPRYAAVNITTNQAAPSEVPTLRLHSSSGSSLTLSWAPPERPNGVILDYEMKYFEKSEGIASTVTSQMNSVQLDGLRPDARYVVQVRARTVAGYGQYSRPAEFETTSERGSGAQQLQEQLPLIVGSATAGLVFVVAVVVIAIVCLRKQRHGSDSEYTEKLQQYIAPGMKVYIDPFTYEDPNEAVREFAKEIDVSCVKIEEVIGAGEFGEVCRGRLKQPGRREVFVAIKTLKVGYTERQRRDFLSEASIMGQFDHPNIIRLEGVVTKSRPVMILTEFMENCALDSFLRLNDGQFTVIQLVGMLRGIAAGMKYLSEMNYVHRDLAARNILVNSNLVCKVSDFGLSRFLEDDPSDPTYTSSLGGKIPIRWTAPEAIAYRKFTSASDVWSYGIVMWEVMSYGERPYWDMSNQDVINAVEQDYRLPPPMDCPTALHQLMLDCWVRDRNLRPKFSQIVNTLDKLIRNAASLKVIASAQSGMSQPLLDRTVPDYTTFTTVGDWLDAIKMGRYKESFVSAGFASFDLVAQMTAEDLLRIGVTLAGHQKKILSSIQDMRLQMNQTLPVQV

[2] = target: T2, Ephrin type-B receptor 4 (Homo sapiens) (UniProt P54760); conditions: at 1 µM
T2 sequence (whole entry): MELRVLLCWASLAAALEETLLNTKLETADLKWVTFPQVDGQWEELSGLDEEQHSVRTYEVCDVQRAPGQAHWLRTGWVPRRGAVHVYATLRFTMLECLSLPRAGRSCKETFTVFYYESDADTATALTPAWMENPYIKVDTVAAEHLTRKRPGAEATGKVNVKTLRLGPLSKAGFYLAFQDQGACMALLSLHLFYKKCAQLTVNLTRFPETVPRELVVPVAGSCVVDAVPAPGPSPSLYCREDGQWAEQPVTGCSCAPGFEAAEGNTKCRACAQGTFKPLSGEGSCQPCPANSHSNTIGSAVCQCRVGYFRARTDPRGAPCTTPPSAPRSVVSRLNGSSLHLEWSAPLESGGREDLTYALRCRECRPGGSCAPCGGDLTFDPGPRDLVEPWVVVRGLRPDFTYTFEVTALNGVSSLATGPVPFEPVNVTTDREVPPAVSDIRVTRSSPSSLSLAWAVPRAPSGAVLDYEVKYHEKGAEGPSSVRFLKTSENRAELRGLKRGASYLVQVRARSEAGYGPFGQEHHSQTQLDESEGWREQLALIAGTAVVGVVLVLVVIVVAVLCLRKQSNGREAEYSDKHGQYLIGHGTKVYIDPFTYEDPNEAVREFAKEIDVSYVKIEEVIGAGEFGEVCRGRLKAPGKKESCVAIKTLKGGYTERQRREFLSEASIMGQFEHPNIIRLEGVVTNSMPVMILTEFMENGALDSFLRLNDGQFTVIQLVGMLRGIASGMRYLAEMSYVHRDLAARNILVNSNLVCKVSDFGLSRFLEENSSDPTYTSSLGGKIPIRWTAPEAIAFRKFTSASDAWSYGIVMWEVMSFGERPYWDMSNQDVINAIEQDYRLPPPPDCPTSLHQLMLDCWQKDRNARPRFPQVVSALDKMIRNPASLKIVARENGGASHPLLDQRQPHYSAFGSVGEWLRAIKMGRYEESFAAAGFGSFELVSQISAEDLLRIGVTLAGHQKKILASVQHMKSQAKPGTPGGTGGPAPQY

[3] = target: T3, Ephrin type-A receptor 3 (Homo sapiens) (UniProt P29320); conditions: at 10 µM
T3 sequence (whole entry): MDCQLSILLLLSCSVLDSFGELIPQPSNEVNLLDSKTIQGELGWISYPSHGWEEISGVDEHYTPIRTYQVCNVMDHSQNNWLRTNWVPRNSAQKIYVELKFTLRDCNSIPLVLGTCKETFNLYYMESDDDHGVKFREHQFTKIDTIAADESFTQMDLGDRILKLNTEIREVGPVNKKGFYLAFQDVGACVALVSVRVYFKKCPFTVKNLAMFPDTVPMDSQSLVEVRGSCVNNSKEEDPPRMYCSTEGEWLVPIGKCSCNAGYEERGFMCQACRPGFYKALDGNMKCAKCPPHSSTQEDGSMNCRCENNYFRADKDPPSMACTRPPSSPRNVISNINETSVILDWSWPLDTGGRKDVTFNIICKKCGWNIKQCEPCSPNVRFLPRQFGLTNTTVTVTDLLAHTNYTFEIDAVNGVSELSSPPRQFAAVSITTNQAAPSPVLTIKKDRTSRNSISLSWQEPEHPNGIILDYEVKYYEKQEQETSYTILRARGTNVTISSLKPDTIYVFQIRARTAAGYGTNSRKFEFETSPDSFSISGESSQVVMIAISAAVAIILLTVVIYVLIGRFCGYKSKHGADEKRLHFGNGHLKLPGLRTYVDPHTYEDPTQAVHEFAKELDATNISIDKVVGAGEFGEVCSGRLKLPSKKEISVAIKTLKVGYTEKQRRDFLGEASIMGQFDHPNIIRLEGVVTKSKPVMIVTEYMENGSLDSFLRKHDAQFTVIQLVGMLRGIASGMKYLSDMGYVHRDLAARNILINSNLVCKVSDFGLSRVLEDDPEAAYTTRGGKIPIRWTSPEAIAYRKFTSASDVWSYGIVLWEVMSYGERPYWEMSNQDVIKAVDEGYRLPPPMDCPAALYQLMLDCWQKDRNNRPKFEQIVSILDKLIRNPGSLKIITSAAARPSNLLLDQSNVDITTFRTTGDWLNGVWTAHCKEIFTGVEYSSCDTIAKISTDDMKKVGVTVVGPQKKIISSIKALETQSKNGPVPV

[4] = target: Ephrin type-A receptor 4 (Homo sapiens) (UniProt P54764); conditions: at 1 µM
Ephrin type-A receptor 4 (Homo sapiens), sequence (P54764 whole entry): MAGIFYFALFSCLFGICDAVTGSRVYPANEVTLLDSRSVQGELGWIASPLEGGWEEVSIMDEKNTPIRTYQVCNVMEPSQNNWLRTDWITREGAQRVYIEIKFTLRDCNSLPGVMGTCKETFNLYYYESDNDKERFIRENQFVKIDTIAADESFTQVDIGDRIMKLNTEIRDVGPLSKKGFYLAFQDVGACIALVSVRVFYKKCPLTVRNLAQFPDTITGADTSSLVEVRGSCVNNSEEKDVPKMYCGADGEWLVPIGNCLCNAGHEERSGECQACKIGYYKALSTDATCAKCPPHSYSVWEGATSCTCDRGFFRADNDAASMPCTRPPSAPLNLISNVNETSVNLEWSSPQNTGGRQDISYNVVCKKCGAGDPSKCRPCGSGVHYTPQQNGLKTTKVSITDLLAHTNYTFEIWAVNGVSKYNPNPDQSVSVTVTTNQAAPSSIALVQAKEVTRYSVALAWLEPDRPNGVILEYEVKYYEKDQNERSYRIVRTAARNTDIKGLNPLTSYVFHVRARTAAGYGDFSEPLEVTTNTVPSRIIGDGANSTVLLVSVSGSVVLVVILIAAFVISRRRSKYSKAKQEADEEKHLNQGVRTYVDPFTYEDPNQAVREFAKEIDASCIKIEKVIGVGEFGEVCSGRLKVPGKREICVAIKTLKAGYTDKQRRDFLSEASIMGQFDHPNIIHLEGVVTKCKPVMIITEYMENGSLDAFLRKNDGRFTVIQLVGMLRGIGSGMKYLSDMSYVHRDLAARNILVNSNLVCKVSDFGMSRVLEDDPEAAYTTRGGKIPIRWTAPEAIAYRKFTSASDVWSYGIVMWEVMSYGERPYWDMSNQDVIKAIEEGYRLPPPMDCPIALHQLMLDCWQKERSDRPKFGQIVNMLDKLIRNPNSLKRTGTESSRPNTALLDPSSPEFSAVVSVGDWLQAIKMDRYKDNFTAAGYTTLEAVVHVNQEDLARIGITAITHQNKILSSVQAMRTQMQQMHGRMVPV

[5] = target: Ephrin type-A receptor 4 (Homo sapiens) (UniProt P54764); conditions: at 10 µM
[6] = target: Ephrin type-A receptor 5 (Homo sapiens) (UniProt P54756); conditions: at 1 µM
Ephrin type-A receptor 5 (Homo sapiens), sequence (P54756 whole entry): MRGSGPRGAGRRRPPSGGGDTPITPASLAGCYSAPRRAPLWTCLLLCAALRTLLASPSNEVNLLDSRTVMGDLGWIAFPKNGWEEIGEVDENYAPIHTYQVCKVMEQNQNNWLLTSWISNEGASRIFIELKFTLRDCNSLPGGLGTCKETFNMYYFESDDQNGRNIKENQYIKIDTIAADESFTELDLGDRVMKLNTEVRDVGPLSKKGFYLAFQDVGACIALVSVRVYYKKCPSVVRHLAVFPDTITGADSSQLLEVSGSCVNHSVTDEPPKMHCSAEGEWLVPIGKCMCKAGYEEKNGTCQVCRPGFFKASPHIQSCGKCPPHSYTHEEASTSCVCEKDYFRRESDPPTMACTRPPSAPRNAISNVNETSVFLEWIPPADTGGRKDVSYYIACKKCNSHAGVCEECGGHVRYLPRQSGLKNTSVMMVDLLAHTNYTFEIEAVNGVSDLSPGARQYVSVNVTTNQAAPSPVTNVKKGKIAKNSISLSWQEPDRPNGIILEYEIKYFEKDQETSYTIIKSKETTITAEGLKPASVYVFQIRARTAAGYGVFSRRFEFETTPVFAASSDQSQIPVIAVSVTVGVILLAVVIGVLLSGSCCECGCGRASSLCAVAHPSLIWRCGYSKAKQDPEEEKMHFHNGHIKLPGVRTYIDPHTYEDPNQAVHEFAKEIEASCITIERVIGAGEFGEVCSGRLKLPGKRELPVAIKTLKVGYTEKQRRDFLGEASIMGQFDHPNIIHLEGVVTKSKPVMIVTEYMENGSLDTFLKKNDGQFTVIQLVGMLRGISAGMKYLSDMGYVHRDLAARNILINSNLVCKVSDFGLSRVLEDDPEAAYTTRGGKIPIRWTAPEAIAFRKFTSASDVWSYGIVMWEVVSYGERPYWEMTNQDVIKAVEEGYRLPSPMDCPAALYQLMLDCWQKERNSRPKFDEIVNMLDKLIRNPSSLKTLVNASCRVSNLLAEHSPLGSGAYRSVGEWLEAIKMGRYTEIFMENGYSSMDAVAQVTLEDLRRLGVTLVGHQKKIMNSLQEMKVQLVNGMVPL

[7] = target: Ephrin type-A receptor 5 (Homo sapiens) (UniProt P54756); conditions: at 10 µM
[8] = target: Ephrin type-A receptor 7 (Homo sapiens) (UniProt Q15375); conditions: at 1 µM
Ephrin type-A receptor 7 (Homo sapiens), sequence (Q15375 28-998 limits assumed): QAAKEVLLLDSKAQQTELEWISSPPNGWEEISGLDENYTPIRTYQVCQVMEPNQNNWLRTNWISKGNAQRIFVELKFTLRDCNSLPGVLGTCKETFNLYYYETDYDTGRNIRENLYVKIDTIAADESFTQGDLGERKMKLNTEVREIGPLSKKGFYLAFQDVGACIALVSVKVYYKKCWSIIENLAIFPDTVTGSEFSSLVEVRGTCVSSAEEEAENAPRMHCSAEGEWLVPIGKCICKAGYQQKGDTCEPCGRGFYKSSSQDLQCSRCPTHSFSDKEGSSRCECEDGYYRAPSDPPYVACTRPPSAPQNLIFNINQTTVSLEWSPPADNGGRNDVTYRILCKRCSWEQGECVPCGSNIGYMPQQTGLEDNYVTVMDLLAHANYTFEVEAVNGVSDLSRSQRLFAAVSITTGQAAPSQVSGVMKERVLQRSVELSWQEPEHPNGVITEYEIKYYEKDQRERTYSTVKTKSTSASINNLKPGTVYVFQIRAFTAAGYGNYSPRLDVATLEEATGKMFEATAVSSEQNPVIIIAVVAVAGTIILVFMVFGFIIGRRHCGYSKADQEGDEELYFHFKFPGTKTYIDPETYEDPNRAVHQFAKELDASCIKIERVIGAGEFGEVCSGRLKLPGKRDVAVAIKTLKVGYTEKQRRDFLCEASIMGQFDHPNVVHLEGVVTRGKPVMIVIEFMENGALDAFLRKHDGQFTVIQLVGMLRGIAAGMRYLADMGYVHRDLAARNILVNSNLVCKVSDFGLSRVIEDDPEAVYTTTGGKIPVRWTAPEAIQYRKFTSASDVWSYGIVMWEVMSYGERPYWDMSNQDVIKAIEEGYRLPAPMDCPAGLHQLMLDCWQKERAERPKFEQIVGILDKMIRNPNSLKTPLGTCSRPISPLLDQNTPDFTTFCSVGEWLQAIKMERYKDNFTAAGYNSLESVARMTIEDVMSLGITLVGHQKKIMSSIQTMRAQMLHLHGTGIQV

[9] = target: Ephrin type-A receptor 7 (Homo sapiens) (UniProt Q15375); conditions: at 10 µM
[10] = target: T4, Ephrin type-A receptor 8 (Homo sapiens) (UniProt P29322); conditions: at 1 µM
T4 sequence (whole entry): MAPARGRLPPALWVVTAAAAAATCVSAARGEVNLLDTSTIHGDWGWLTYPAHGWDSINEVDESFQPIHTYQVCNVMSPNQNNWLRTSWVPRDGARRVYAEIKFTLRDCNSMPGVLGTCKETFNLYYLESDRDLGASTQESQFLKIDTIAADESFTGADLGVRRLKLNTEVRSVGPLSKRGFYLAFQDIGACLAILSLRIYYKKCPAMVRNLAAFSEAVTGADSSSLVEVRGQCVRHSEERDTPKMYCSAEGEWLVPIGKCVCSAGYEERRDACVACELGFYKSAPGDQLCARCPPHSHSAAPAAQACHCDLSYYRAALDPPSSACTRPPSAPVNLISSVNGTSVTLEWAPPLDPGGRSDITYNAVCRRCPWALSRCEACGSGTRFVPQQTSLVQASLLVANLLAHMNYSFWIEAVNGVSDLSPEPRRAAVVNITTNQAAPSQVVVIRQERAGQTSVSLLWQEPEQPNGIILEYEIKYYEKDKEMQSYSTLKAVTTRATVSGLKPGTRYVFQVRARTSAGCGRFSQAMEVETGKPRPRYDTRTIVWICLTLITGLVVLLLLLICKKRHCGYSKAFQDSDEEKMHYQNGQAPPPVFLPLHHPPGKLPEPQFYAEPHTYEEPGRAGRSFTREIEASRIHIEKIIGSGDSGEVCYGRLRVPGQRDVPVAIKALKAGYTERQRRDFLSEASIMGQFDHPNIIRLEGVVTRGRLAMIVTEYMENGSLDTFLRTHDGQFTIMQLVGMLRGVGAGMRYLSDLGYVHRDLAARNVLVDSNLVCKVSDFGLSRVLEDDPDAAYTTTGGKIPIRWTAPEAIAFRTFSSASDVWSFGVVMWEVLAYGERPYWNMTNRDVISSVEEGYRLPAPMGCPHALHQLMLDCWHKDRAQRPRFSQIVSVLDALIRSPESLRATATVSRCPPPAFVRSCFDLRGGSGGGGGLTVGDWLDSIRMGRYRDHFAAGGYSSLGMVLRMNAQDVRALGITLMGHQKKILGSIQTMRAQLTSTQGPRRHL

[11] = target: T4, Ephrin type-A receptor 8 (Homo sapiens); conditions: at 10 µM
[12] = target: T5, Ephrin type-B receptor 1 (Homo sapiens) (UniProt P54762); conditions: at 1 µM
T5 sequence (whole entry): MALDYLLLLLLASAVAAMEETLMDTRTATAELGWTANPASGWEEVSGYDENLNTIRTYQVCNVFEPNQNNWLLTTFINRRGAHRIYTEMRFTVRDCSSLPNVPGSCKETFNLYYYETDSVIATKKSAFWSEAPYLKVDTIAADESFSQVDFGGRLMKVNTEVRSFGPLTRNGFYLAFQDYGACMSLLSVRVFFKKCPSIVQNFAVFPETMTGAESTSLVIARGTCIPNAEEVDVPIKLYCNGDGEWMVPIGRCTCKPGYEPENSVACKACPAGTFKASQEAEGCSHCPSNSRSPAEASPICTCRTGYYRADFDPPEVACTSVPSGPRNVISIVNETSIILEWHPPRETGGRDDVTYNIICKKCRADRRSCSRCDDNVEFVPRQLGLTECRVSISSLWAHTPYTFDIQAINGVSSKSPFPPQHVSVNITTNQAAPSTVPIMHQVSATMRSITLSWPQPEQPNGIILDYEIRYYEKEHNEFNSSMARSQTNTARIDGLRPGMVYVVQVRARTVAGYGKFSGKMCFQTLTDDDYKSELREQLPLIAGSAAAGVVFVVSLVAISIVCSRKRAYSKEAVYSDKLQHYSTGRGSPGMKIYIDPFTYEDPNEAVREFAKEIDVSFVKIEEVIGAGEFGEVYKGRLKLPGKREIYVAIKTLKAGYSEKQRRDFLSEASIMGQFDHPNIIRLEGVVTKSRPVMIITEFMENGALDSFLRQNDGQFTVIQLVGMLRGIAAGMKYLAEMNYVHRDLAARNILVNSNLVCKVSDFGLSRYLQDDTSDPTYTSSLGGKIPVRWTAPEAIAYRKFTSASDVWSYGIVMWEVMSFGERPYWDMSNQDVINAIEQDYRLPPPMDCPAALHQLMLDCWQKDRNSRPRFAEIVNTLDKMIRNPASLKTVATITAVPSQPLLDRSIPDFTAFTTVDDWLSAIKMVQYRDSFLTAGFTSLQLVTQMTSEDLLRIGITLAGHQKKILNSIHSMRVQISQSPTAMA

[13] = target: T5, Ephrin type-B receptor 1 (Homo sapiens); conditions: at 10 µM
[14] = target: T1, Ephrin type-B receptor 3 (Homo sapiens); conditions: at 1 µM
[15] = target: T2, Ephrin type-B receptor 4 (Homo sapiens); conditions: at 10 µM
[16] = target: Receptor tyrosine-protein kinase erbB-4 (Homo sapiens) (UniProt Q15303); conditions: at 10 µM
[17] = target: Focal adhesion kinase 1 (Homo sapiens) (UniProt Q05397); conditions: at 1 µM
Focal adhesion kinase 1 (Homo sapiens), sequence (Q05397 2-1052 limits assumed): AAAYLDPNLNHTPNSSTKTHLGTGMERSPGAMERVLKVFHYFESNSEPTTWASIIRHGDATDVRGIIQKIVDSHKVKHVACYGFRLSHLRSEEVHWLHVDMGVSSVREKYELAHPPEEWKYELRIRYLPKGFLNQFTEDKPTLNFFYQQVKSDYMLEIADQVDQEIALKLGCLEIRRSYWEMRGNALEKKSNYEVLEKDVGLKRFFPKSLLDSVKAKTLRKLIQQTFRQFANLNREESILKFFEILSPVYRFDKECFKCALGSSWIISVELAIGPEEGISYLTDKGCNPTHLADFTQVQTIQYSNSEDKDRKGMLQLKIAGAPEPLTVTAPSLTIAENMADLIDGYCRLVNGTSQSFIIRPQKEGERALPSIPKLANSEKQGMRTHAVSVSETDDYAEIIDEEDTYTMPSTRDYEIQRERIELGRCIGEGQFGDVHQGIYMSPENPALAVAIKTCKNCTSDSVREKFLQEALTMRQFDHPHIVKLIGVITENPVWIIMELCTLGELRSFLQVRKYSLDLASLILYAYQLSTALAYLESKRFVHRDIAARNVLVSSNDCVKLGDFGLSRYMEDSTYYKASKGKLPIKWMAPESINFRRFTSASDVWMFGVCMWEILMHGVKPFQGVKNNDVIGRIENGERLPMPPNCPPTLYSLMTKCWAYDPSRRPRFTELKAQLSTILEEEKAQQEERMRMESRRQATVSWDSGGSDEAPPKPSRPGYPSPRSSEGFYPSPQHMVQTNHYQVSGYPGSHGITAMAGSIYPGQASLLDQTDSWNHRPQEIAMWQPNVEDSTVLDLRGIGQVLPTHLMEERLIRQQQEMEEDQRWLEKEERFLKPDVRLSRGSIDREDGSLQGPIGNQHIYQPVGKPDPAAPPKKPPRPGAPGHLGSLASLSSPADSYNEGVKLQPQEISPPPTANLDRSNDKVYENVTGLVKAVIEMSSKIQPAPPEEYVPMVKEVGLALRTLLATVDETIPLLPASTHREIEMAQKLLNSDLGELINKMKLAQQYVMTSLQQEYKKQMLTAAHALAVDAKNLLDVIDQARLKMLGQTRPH

SMILES | residual activity [1] [%] | residual activity [2] [%] | residual activity [3] [%] | residual activity [4] [%] | residual activity [5] [%] | residual activity [6] [%] | residual activity [7] [%] | residual activity [8] [%] | residual activity [9] [%] | residual activity [10] [%] | residual activity [11] [%] | residual activity [12] [%] | residual activity [13] [%] | residual activity [14] | residual activity [15] [%] | residual activity [16] [%] | residual activity [17] [%]
CN[C@@H]1C[C@H]2O[C@@](C)([C@@H]1OC)n1c3ccccc3c3c4c(c5c6ccccc6n2c5c31)C(=O)NC4 | 131 | 79 | – | – | – | – | – | – | – | – | – | – | – | – | – | – | –
COc1cc(OC)c(/C=C2\C(=O)Nc3ccccc32)c(OC)c1 | 107 | 86 | 84 | 103 | 105 | 128 | 101 | 94 | 94 | 95 | 84 | 100 | 88 | 124% (inactive) | 82 | 106 | 92

Reference: ChEMBL document CHEMBL2218924, “A broad activity screen in support of a chemogenomic map for kinase signalling research and drug discovery” (Biochem J, 2013)
